Results reported in the supplement of paper PMC6555819.

system: RARg:RXRa (NR concentration 270 nM, RXRa partner concentration 90 nM); test: PBM binding z-score (relative to random genomic background probes); higher = stronger binding; sequences stand for … in GC…GCGATTGACAGCGTAGAATGAAGG
Outline: (§1)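 Scanned fluorescence from custom Agilent 4×180K protein-binding microarrays was regression-normalized. Binding z-scores use random background probes as reference. Ligand-free nuclear receptor dimers were incubated on the arrays for 1 h and detected with antibodies against each partner (one per run).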

Sequence	PBM binding z-score
CGTTCAAGGTCAAGGTCAGTGAAAGAGACTCGAA	6.92
ACTAGTTGGTCAGCCGAGGTCACACACAATTCGG	4.25
AGTCAAAGTTCACTAGATAACGTAAGATTCAGCT	4.97
ACTCGGAGAACAAAGGTCAGAGCTACGCCAGTGA	4.46
CCTAGGTGGTCAGGAGGTCACACACCGGATATGA	5.44
CCTTAAGGGTCACTGACAGGTTATAGCATTTGGA	7.23
TCGAGTAGGTTACCAATGGGGCATTCCGCTTTCT	0.942
TCTTGTAGATCAACGGTTAAGAAAGCCGAAGCCT	-0.0923
CCGACTGGGGCAGAAAGGTTACCATACCATCCGG	1.73
GCTAGCAGGCCATTTGGGTTACTCAATGACGGGC	-0.0989
AGTCAAAGTTCATCTAGGGAACGTAAGATATGCT	5.57
CAAACTAGGTCACCGGATGGTCAAAGTCCGCATG	5.82
CCTCGGAGGCCAGAAGGTCAGAGCTGTCCGCTTT	3.66
CTCGAAAGGTCGGTTGAGGTGAGTGTACGGATAA	2.68
TAGCCTAGGTCATGGTCCAGTATACCACGCGAAC	3.96
CCTGCTAGGTCAATGGTCAGCTACAGCAGCTCGC	3.82
TCGAGTACGTTAGGGGCATTCAGAATGGCGTCGA	0.169
TAGCCTAGGACATTGGGCCAGTATAGTACGCATC	-0.0558
CCTTACGGGTCACAAGGTTATAGCACGACGAGCG	5.7
GTAACGAGGGCAAGTTGATAGCAGAGTTTGATGG	1.66

Sequence	PBM binding z-score
ACGTACGGGTCAACGAGGTTATAGCACGCGTATA	5.69
TCAAACAGGTGAAGGTAACTCAGGTACGCAGTCG	0.691
CGAACTAGGTCAGAACTGGACAGTGAAGGATGAT	2.49
CCTACTGGTCCAAAGGTCATTGATTCCAATGCTC	5.09
CCGACTGGGGCAGAAAGGTTACCACACCATCCGG	1.77
CCTGCTAGGTCAATAGTCAGCTAAAGCAGCTCGC	3.06
GCTAGCTGGCCATTTGGGTCACTCAATGACGGGC	0.332
TTACCAAGGGGAAGGTCGTTGATCCCTCTGTAGA	0.225
ACTATTAGTTGACTTAGGGCAACCCATACGACGC	0.747
CAAACTAGGTCGCGAAAGGTCAAAGTCGAATGAC	6.69
CCTAGCAGGCCAGTGTCACTCAAGCATTTCGCTT	-0.0888
ACTTACGGGTCAACGAGGTTATAGGACGCGTATA	5.63
TCATATAGGTAAACAGGTGGAAGTCCGTAAGTTA	0.462
ATCGAAAGGTCGCGAGGTGAGTATACAGAAAGGC	5.11
CCCCGGAGGACAACAGGAGGTCAGAGCTGCCAGA	3.66
ACTTACGGGTCAACGAGGTTATAGTACGCGTATA	5.7
TCGAGTAGGTTACCATTGGGGCATTCAGCTTTCT	0.565
CCTTGTTGGTCAAGGTCACACACGCTATAGGTAC	4.56
CCTACTGGGCCACGAAAGGTCATTTATTCAGTGA	4.41
TCTTGTAGATCAAGAGAGGTTAAGAAAGTGCGCT	0.415

system: RARg homodimer (NR concentration 270 nM); test: as above
Outline: as §1

Sequence	PBM binding z-score
CGTTCAAGGTCAAGGTCAGTGAAAGAGACTCGAA	7.85
ACTAGTTGGTCAGCCGAGGTCACACACAATTCGG	4.08
AGTCAAAGTTCACTAGATAACGTAAGATTCAGCT	5.79
ACTCGGAGAACAAAGGTCAGAGCTACGCCAGTGA	3.88
CCTAGGTGGTCAGGAGGTCACACACCGGATATGA	4.63
CCTTAAGGGTCACTGACAGGTTATAGCATTTGGA	6.91
TCGAGTAGGTTACCAATGGGGCATTCCGCTTTCT	0.197
TCTTGTAGATCAACGGTTAAGAAAGCCGAAGCCT	-0.227
CCGACTGGGGCAGAAAGGTTACCATACCATCCGG	1.25
GCTAGCAGGCCATTTGGGTTACTCAATGACGGGC	0.178
AGTCAAAGTTCATCTAGGGAACGTAAGATATGCT	6.19
CAAACTAGGTCACCGGATGGTCAAAGTCCGCATG	5.58
CCTCGGAGGCCAGAAGGTCAGAGCTGTCCGCTTT	3.12
CTCGAAAGGTCGGTTGAGGTGAGTGTACGGATAA	2.86
TAGCCTAGGTCATGGTCCAGTATACCACGCGAAC	4.28
CCTGCTAGGTCAATGGTCAGCTACAGCAGCTCGC	4.13
TCGAGTACGTTAGGGGCATTCAGAATGGCGTCGA	-0.0328
TAGCCTAGGACATTGGGCCAGTATAGTACGCATC	0.0958
CCTTACGGGTCACAAGGTTATAGCACGACGAGCG	4.75
GTAACGAGGGCAAGTTGATAGCAGAGTTTGATGG	1.86

Sequence	PBM binding z-score
ACGTACGGGTCAACGAGGTTATAGCACGCGTATA	5.07
TCAAACAGGTGAAGGTAACTCAGGTACGCAGTCG	0.597
CGAACTAGGTCAGAACTGGACAGTGAAGGATGAT	3.05
CCTACTGGTCCAAAGGTCATTGATTCCAATGCTC	4.49
CCGACTGGGGCAGAAAGGTTACCACACCATCCGG	1.41
CCTGCTAGGTCAATAGTCAGCTAAAGCAGCTCGC	3.91
GCTAGCTGGCCATTTGGGTCACTCAATGACGGGC	0.89
TTACCAAGGGGAAGGTCGTTGATCCCTCTGTAGA	-0.054
ACTATTAGTTGACTTAGGGCAACCCATACGACGC	1.04
CAAACTAGGTCGCGAAAGGTCAAAGTCGAATGAC	6.26
CCTAGCAGGCCAGTGTCACTCAAGCATTTCGCTT	-0.171
ACTTACGGGTCAACGAGGTTATAGGACGCGTATA	5.28
TCATATAGGTAAACAGGTGGAAGTCCGTAAGTTA	0.0474
ATCGAAAGGTCGCGAGGTGAGTATACAGAAAGGC	4.94
CCCCGGAGGACAACAGGAGGTCAGAGCTGCCAGA	3.24
ACTTACGGGTCAACGAGGTTATAGTACGCGTATA	5.01
TCGAGTAGGTTACCATTGGGGCATTCAGCTTTCT	0.217
CCTTGTTGGTCAAGGTCACACACGCTATAGGTAC	4.95
CCTACTGGGCCACGAAAGGTCATTTATTCAGTGA	4.2
TCTTGTAGATCAAGAGAGGTTAAGAAAGTGCGCT	0.178
